From PubChem BioAssay
HIV RNase H inh-1: inhibitors of HIV-1 reverse transcriptase RNase H | RT-RNase H RNA/DNA duplex cleavage, fluorescence | inhibition, % at 10 µM | 1.9% of 65,000 active; in the data active = inhibition above about 50%
HIV RNase H inh-2: confirmation of HIV-1 reverse transcriptase RNase H inhibitors; 39% of 1,000 active; inhibition, % at 10 µM; shares compounds with HIV RNase H inh-1; AID 651; Recombinant RT RNase H, fluorescent RNA/DNA duplex cleavage; in the data active = inhibition above about 48%; inconclusive = no clear call, values can overlap the other calls
Numbers stand for hits. The entries come from a sample that favours hits as a whole.

Results for Cc1ccc2oc(=O)c3cc(C(=O)N4CCN(c5ncccn5)CC4)sc3c2c1 ?
HIV RNase H inh-1: inactive

How did CCOC(=O)NC(NCC(O)c1ccccc1)(C(F)(F)F)C(F)(F)F (stereo not given) do in these assays?
HIV RNase H inh-1: inactive

How did C[C@H](N)c1nnc(SCc2ccc(Cl)cc2Cl)o1 do in these assays?
HIV RNase H inh-1: inactive

How did CCOC(=O)N1CCC(NC(=O)c2csc3c2CCCC3)CC1 do in these assays?
HIV RNase H inh-1: inactive

How did Cc1ccc(C(=O)CSc2ccccn2)cc1 do in these assays?
HIV RNase H inh-1: inactive

Results for CN(Cc1ccccc1)Cc1nc2c([nH]1)c(=O)n(C)c(=O)n2C ?
HIV RNase H inh-1: inactive

What do the screens show for `CCOc1ccc(-n2c3nc4ccccc4nc3c3c(=O)n(Cc4ccco4)cnc32)cc1`?
HIV RNase H inh-1: inactive

What do the screens show for `CCc1ccccc1NC1=NCC(=O)N1C1CCCCC1`?
HIV RNase H inh-1: 83; HIV RNase H inh-2: inactive

How did c1ccc(Cn2nnc3c(N4CCCC4)ncnc32)cc1 do in these assays?
HIV RNase H inh-1: inactive

How did O=C(NCc1nc(-c2ccccc2)no1)c1ccc2c(c1)OCO2 do in these assays?
HIV RNase H inh-1: inactive

What do the screens show for `COc1ccc(N2CCN(CCNC(=O)c3ccc(NC(=O)C4CCCO4)cc3)CC2)cc1` (stereo not given)?
HIV RNase H inh-1: inactive

Results for Cc1ccc2oc3c(c(=O)c2c1)C(c1cccc(Br)c1)N(Cc1ccco1)C3=O (stereo not given) ?
HIV RNase H inh-1: 60; HIV RNase H inh-2: inconclusive

How did CCOC(=O)c1sc(-c2ccccc2)cc1N do in these assays?
HIV RNase H inh-1: inactive

How did COc1ccccc1CNC(=O)c1cc2c(=O)n(C)c3ccccc3c2n1C do in these assays?
HIV RNase H inh-1: 89; HIV RNase H inh-2: 88

How did CCOC(=O)c1cc2sccc2n1CC(=O)N1c2ccccc2CC1C (stereo not given) do in these assays?
HIV RNase H inh-1: 57; HIV RNase H inh-2: inconclusive

Results for CCOc1ccc(C2SCC(=O)Nc3c2c(=O)[nH]n3C2CCCCCC2)cc1 (stereo not given) ?
HIV RNase H inh-1: 58; HIV RNase H inh-2: inactive

How did Cc1sc2nc(CN(Cc3cccs3)C(=O)NC3CCCCC3)[nH]c(=O)c2c1C do in these assays?
HIV RNase H inh-1: inactive

What do the screens show for `O=C(Nc1cccc(S(=O)(=O)c2cccc(NC(=O)C3CC3)c2)c1)C1CC1`?
HIV RNase H inh-1: inactive

Results for C=CCn1c(Cc2cccs2)nnc1SCC(=O)c1cccc(Br)c1 ?
HIV RNase H inh-1: inactive

What do the screens show for `O=C(c1ccc2nc(-c3ccco3)c(-c3ccco3)nc2c1)N1CCC2(CC1)OCCO2`?
HIV RNase H inh-1: 74.7; HIV RNase H inh-2: inactive

Results for COc1ccc2[nH]c(=O)c(CN(C(C)=O)c3cccc(C)c3)cc2c1 ?
HIV RNase H inh-1: inactive

What do the screens show for `Nc1nc2n(n1)C(c1c(F)cccc1Cl)CC(c1ccc(F)cc1)N2` (stereo not given)?
HIV RNase H inh-1: inactive

How did O=C(CCN1C(=O)c2ccccc2C1=O)Nn1cnnc1 do in these assays?
HIV RNase H inh-1: inactive

Results for CC(C)Oc1ccc(C2CC(=O)NC3=C2C(=O)CCC3)cc1 (stereo not given) ?
HIV RNase H inh-1: inactive

Results for Cc1nc2c(c(=O)n1Cc1ccccc1Cl)c1nc3ccccc3nc1n2Cc1ccco1 ?
HIV RNase H inh-1: inactive

Results for O=c1[nH]c(=O)n(Cc2ccccc2)c(O)c1C=Nc1ccc(CN2CCOCC2)cc1 ?
HIV RNase H inh-1: inactive

What do the screens show for `Cc1ccc(C(=O)c2coc3ccc(O)c(CN4CCN(C)CC4)c23)cc1`?
HIV RNase H inh-1: inactive

How did Cc1cc(C)c2c(=O)n(CC(=O)NCCCN3CCOCC3)sc2n1 do in these assays?
HIV RNase H inh-1: 90; HIV RNase H inh-2: 77

What do the screens show for `COCCOc1ccc(C(F)(F)F)cc1Nc1nc2ccccc2o1`?
HIV RNase H inh-1: 56; HIV RNase H inh-2: inactive

How did Cc1ccc(C2NC(=O)c3c(sc4c3CCN(C)C4)N2)s1 (stereo not given) do in these assays?
HIV RNase H inh-1: inactive

What do the screens show for `Nc1c(C(=O)NC2CCCC2)c2nc3ccccc3nc2n1/N=C/c1cccnc1`?
HIV RNase H inh-1: inactive

How did [N-]=[N+]=CC(=O)c1ccnc(C(=O)C=[N+]=[N-])c1 do in these assays?
HIV RNase H inh-1: inactive

How did CCCCCCn1c(C(C)NC(=O)c2ccco2)nc2ccccc21 (stereo not given) do in these assays?
HIV RNase H inh-1: inactive

Results for CC(C)(C)C1=Nn2c(nnc2-c2ccccc2F)SC1 ?
HIV RNase H inh-1: inactive

Results for O=S(=O)(c1cccc2c(S(=O)(=O)N3CCCC3)cccc12)N1CCCC1 ?
HIV RNase H inh-1: inactive

Results for CC(=O)Nc1c(Cl)n(C(C)=O)c2ccccc12 ?
HIV RNase H inh-1: inactive

How did C=CCn1c(=O)[nH]c2cc(C(=O)N3CCN(c4cc(C)ccc4C)CC3)ccc2c1=O do in these assays?
HIV RNase H inh-1: 80; HIV RNase H inh-2: inactive

Results for CC(C)COC(=O)Cn1cnc2ccc(Br)cc2c1=O ?
HIV RNase H inh-1: inactive

What do the screens show for `Cc1cc(NC(=O)CSc2n[nH]c(CC(C)C)n2)no1`?
HIV RNase H inh-1: inactive

How did Cc1nc2sc(C(c3cccc(F)c3)N3CCOCC3)c(O)n2n1 (stereo not given) do in these assays?
HIV RNase H inh-1: inactive

Results for COCC(=O)N(C)C1(c2nnnn2CCOC(=O)Nc2cccc3ccccc23)CCCC1 ?
HIV RNase H inh-1: inactive

What do the screens show for `Cc1cc(Nc2nc3c(c(=O)n(C)c(=O)n3C)n2C)n(-c2ccccc2)n1`?
HIV RNase H inh-1: inactive

Results for Cc1ccc(-n2c(SCC(=O)Nc3ccc4c(c3)OCO4)nnc2-c2cccs2)cc1 ?
HIV RNase H inh-1: 65; HIV RNase H inh-2: inactive

What do the screens show for `COc1ccccc1NC(=O)c1nc[nH]c1C(=O)Nc1ccccc1OC`?
HIV RNase H inh-1: 82.9; HIV RNase H inh-2: inactive

What do the screens show for `CCOC(=O)N1CCN(C(=O)CSc2nc3c(cnn3-c3ccc(Cl)cc3)c(=O)[nH]2)CC1`?
HIV RNase H inh-1: inactive

What do the screens show for `CCN1C=C(Cc2cccs2)C2=C(C1)C(c1cccs1)C(C#N)=C(N)O2` (stereo not given)?
HIV RNase H inh-1: inactive

What do the screens show for `CC(C)COCC1CC2(CC(C)(c3csc(N)n3)OC2=O)C(=O)O1` (stereo not given)?
HIV RNase H inh-1: inactive

How did CCC(C)N1C(=O)C2C(C(=O)Nc3cccc(OC)c3)C3C=CC2(O3)C1C(=O)NC1CCCCC1C (stereo not given) do in these assays?
HIV RNase H inh-1: inactive

What do the screens show for `Cc1ccc(/C=C/C2=Cc3c(sc(NC(=O)CSc4n[nH]c(N)n4)c3C#N)C(C)(C)C2)o1`?
HIV RNase H inh-1: 96; HIV RNase H inh-2: 67

Results for Cc1cc(C)n(Cc2cc(C)c(Cn3nc(C)cc3C)cc2C)n1 ?
HIV RNase H inh-1: inactive

What do the screens show for `CC(=O)Nc1nc2n(n1)C(c1ccc(Cl)cc1)C=C(C)N2` (stereo not given)?
HIV RNase H inh-1: inactive

How did Cc1nccn1-c1cc(C(C)C)c(C#N)c2nc3ccccc3n12 do in these assays?
HIV RNase H inh-1: inactive

Results for CC(C)CNC(=O)c1c(N)n(/N=C/c2ccccn2)c2nc3ccccc3nc12 ?
HIV RNase H inh-1: 61; HIV RNase H inh-2: 63

How did Cc1[nH]nc2c1C(c1ccoc1)C(C#N)=C(N)O2 (stereo not given) do in these assays?
HIV RNase H inh-1: inactive

Results for CCc1nnc(NC(=O)C2CCCN2C(=O)NC2CCCCC2)s1 (stereo not given) ?
HIV RNase H inh-1: inactive

What do the screens show for `COc1ccc(N(CC(=O)NCc2ccco2)S(=O)(=O)c2ccc(OC)c(OC)c2)cc1`?
HIV RNase H inh-1: inactive

How did CCOC(=O)c1c(C#N)c(SCC(=O)Nc2ccc(OC)cc2)nc2c1CN(CC)CC2 do in these assays?
HIV RNase H inh-1: inactive
